# TDP1 cell CPT: qHTS for Inhibitors of human tyrosyl-DNA phosphodiesterase 1 (TDP1): qHTS in cells in presence of CPT | Potency, µM (doses to about 46.2 µM), inactives show at the highest dose activity change, negative = growth inhibition, hits mostly inhibitors | 12% of 420,000 active | chicken DT40 Tdp1-/-;hTDP1 cells + 20 nM CPT, ATP luminescence, 48 h | AID 686979, 2013; also: % is scaled to controls: 0 for no effect and ±100 for the full control effect; nearly all actives have a fitted effect of over 55% in size
#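 Chicken DT40 Tdp1-/- cells complemented with human TDP1, 400 cells/well, exposed to compounds plus 20 nM camptothecin for at least 48 h at 37 C; viability read as ATP content by CellTiter-Glo luminescence.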
# TDP1 cell noCPT: qHTS for Inhibitors of human tyrosyl-DNA phosphodiesterase 1 (TDP1): qHTS in cells in absence of CPT; 15% of 420,000 active; AID 686978, 2013; Potency, µM (series often up to 46.2 µM), for the others: at the top dose activity change, negative = growth inhibition, usual class: inhibitors; DT40 Tdp1-/- hTDP1 cells, no CPT, ATP luminescence, 48 h; also: % is scaled to controls: 0 for no effect and ±100 for the full control effect; nearly all actives have a fitted effect of over 55% in size
#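 Luminescent ATP content (CellTiter-Glo) served as the growth readout. Knockout chicken DT40 cells expressing human TDP1 were exposed to compounds without camptothecin for a minimum 48 hr at 37 °C.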
# TDP1 inh: qHTS Assay for Inhibitors of Tyrosyl-DNA Phosphodiesterase (TDP1); Tyrosyl-DNA phosphodiesterase 1 (Homo sapiens), Q9NUW8; AID 485290, 2010; recombinant TDP1, AlphaScreen DNA substrate cleavage; Potency, µM (titrated, usually from 130 µM), inactives show at the highest dose activity change, negative = inhibition, hits mostly inhibitors; 0.28% of 350,000 active; also: % is scaled to controls: 0 for no effect and ±100 for the full control effect; nearly all actives have a fitted effect of over 40% in size
# Target sequence (Q9NUW8 whole entry, looked up): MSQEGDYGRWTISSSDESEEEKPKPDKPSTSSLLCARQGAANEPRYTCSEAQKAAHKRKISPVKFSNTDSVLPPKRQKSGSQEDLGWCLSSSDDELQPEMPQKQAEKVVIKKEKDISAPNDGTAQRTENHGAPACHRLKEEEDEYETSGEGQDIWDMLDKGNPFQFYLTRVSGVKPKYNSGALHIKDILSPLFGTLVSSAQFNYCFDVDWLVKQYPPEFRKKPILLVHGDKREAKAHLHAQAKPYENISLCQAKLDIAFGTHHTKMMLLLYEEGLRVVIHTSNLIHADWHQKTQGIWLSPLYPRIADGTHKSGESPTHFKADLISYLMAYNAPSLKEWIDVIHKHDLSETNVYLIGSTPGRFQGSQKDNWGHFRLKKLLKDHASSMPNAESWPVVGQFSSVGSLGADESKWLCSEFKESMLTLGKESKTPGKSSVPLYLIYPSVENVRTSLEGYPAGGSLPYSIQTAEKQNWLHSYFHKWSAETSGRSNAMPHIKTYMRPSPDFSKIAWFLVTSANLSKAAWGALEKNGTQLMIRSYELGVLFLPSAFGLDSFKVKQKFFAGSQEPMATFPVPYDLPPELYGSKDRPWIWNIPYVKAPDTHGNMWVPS
#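 Here, a 5' biotin and 3' phosphotyrosine-FITC DNA oligonucleotide reports Tdp1 activity: intact substrate bridges AlphaScreen beads, while cleavage leaves a 3' phosphate and drops signal. All incubations at room temperature.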
# ClpP mod: qHTS Assay for Activators of ClpP; ATP-dependent Clp protease proteolytic subunit (Bacillus subtilis (strain 168)), P80244; purified B. subtilis ClpP, FRET peptide cleavage, 20 min; Potency, µM (highest dose often 57.5 µM), for inactives: top-dose activity change, negative = active; 1.9% of 340,000 active; active = well fitted falling curve with a large enough effect; inconclusive = small, poorly fitted or top-dose-only effect; inactive = no such curve, though single readings can be large or run the other way; also: the source files actives as falling curves though it sought activators and does not explain the sign; nearly all actives have a fitted effect of over 65% in size
#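 Purified B. subtilis ClpP, 10 microg/mL final in Tris/HCl pH8 with KCl, BSA, glycerol and Tween-20, cleaved an Abz/nitrotyrosine-quenched decapeptide. Fluorescence (ex 320, em 430) was read at 0 and 20 min at room temperature. Delta was normalized to 5.8 microM ADEP and DMSO/no-enzyme controls.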
# Starred values were filed as active, the others as inactive; ? = inconclusive; nt = not tested or not shown; ! = not active in a repeat; [ ] = another dose, or the depositor's remark. Shown are actives, neighbours in structure and some others; about 17% of the full set was active somewhere. Unless noted, calls follow the shape of the dose curve; as a rule, active = well fitted curve in the direction sought with a large enough effect; inconclusive = small, poorly fitted or top-dose-only effect, or another doubt; inactive = no such curve, though single readings can be large; an effect the other way counts as inactive or inconclusive. Potency is read from the fitted curve at half-maximal effect.
SMILES,TDP1 cell CPT,TDP1 cell noCPT,TDP1 inh,ClpP mod
CCOC(=O)c1c(C)oc2nc(C)nc(NCc3ccc(Cl)cc3)c12,?,?,4%,1%
Cc1ccc(S(=O)(=O)c2nc(-c3ccccc3)oc2N2CCCC2)cc1,-18%,16%,?,1%
O=C(NCC1CCC2(CCN(Cc3cc4ccccc4o3)CC2)O1)c1ccccc1 (stereo not given),10%[9.04 µM],-12%,nt,nt
Nc1nnnn1-c1ccccc1,-19%,-1%,nt,nt
COc1ccc([C@@H]2[C@@H]3C(=O)N(C(C)(C)C)C(=O)[C@@H]3[C@]3(C)C(=O)N(c4cccc(Br)c4)C(=O)N23)cc1,?,?,nt,-1%
COc1ccc(S(=O)(=O)N2CCC(O)(c3ccc(Cl)cc3)CC2)cc1,-17%,-28%,3%,0%
COC(=O)N/N=C/c1ccccc1OCCOc1ccc(OC)cc1,-92%,16µM*,8%,nt
O=C(Cc1nc2ccccc2[nH]1)N1CCC(n2c(C3CCC3)nc3cccnc32)CC1,-7%,-17%,nt,nt
CN(C)CC#Cc1cccc(-c2nc(C(=O)O)cc3c2[C@@H](CCO)N(S(=O)C(C)(C)C)C3)c1 (stereo not given in full),-1%,2%,nt,-7%
CCN=C1S/C(=C\c2cc(OCC)c(O)cc2Br)C(=O)N1CC,21µM*,12µM*,-3%,2%
COc1ccc(C)cc1NC(=O)CSc1nnc(COc2ccccc2)n1Cc1ccco1,16µM*,21µM*,4%,-1%
O=C(COC(=O)c1ccccc1C(=O)c1ccc(Cl)cc1)NC(c1ccccc1)c1ccccc1,12µM*,15µM*,8%,-3%
Cc1nn(-c2ccccc2)cc1/C=N/O,-12%,-3%,4%,-2%
Cc1cccc(-n2c(O)c(C=Nc3ccc(O)cc3)c3ccccc3c2=O)n1,?,?,4%,7.1µM*
Cn1c(=O)c2c(SCC(=O)Nc3nccs3)nc(C3CC3)nc2n(C)c1=O,23µM*,18µM*,1%,nt
COC(=O)c1ccc2nc(-c3cccc(Br)c3)c(Cc3ccccc3OC)n2c1,?,21µM*,nt,?
CCN(C(=O)c1oc2ccc(S(=O)(=O)N3CCCCCC3)cc2c1C)c1ccccc1,23µM*,15µM*,5%,0%
CCCn1c(=O)c(C(=O)NC(C)c2ccccc2)c(O)c2ccccc21 (stereo not given),?,26µM*,nt,-3%
Cn1cc(-c2nc3cncnc3n(C3CC3)c2=O)c2ccccc21,-5%,4%,nt,nt
COc1cc(N)c(NC(=O)/C=C/c2nc3cc(OC)c(OC)cc3[nH]2)cc1OC,-26%,-5%,nt,4%
COc1ccc(CNC(=O)c2ccc(N3CCC4(CC3)CC(c3ccc(Cl)cc3)=NO4)c([N+](=O)[O-])c2)cc1,?,0.92µM*,nt,1%
CC1C(=O)Nc2ccc(S(=O)(=O)N3CCN(c4cccc(Cl)c4)CC3)cc2NC1=O (stereo not given),18µM*,?,nt,-1%
CC(C)CC1Nc2ncnc(N3CCN(c4ccccc4)CC3)c2N(Cc2ccc(Br)cc2)C1=O (stereo not given),16µM*,18µM*,nt,-4%
COc1cc(-c2nc3cnccn3c2Nc2ccccc2)ccc1O,23µM*,18µM*,-5%,?
CCCC(O)(c1ccc(CC)cc1)C(CN1CCOCC1)c1ccccc1 (stereo not given),16µM*,18µM*,nt,1%
SMILES,TDP1 cell CPT,TDP1 cell noCPT,TDP1 inh,ClpP mod
C=C1CC2(OC1=O)c1ccccc1CCc1ccccc12,4.6µM*,2.9µM*,nt,2%
CCN1/C(=C/C=C/c2oc3ccc(-c4ccccc4)cc3[n+]2CC)Oc2ccc(-c3ccccc3)cc21,0.0073µM*,0.073µM*,0%,nt
CCCN(C(=O)Cn1ncc2c([nH]c3ccccc32)c1=O)c1ccc(F)cc1,?,?,7%,4%
CC(C)Cn1c(N)c(C(=O)CSc2nncs2)c(=O)n(C)c1=O,?,?,1%,1%
COc1ccccc1Cc1c(-c2cccc(Cl)c2)nc2ccc(C)cn12,18µM*,15µM*,nt,5%
Cc1cccc(NC(=O)CS(=O)CC(=O)Nc2cnc3ccccc3c2)c1C (stereo not given),1%,-19%,5%,nt
CCc1nnc(NC(=O)c2ccc(NS(=O)(=O)c3ccccc3)cc2)s1,-29%,?,0%,28µM*!
CCN(c1ccccc1)S(=O)(=O)c1ccc(OC)c(NC(=O)Cc2ccc(OC)c(OC)c2)c1,?,?,2%[56.1 µM],0%
Cc1[nH]c2ccccc2c1C(=O)CSc1ccc(Cl)cc1,23µM*,?,0%,nt
COCc1cc(CN2CCCC(C(=O)c3cccc(C(F)(F)F)c3)C2)ccc1OC (stereo not given),?,?,0%,0%
COc1ccc2[nH]cc(CCNc3cc(-c4ccc(C(=O)N(C)C)cc4)ncn3)c2c1,?,-17%,nt,nt
CCN(CC)CCCN(Cc1cc2cc3c(cc2[nH]c1=O)OCO3)C(=S)Nc1ccc(OC)cc1,-28%,29µM*,3%,nt
CCOC(=O)N=Nc1c2ccccc2c2nc3no[nH]c3nc12,0.41µM*,1.3µM*,0%,nt
Cc1cc(C(=O)CN2C(=O)c3cccc(N)c3C2=O)c(C)n1Cc1cccs1,?,21µM*,-6%,-5%
CN1CCN(c2ccc(NC(=O)c3cc4ccccc4o3)cc2)CC1,-26%,?,nt,0%
COc1cnc(-c2ccccc2)nc1Sc1ccccc1,0%,?,-5%,nt
COc1ccc(C(=O)N/N=C/c2cccnc2)cc1,1%,7%,nt,0%
COc1cc(OC)c(-c2cc(C(=O)NCc3ccc(F)cc3)c3c(-c4ccccc4)[nH]nc3n2)cc1OC,?,?,1%,50%
COc1ccc(OC)c(C2C(C(=O)N3CCCCC3)=C(C)Nc3nc4ccccc4n32)c1 (stereo not given),-2%,-2%,2%,?
O=C(CNc1cc(S(=O)(=O)N2CCCC2)ccc1OCC(F)(F)F)Nc1ccc(SC(F)F)cc1,1.8µM*,3.7µM*,-5%,-7%
COCCNc1c2c(nc3ccccc13)CCC2,-20%,?,nt,nt
